As a reminder, the inhibition is the relative decrease from the control value, in per cent.

The campaign covered roughly 310,000 compounds. About 1,300 (0.42%) were called active. Rule as the data show it: active = inhibition above about 50%; inactive = the rest. What follows is part of a selection rich in actives, with near analogues and random picks from the rest.

The target in the experiment is Dual specificity tyrosine-phosphorylation-regulated kinase 1A (Rattus norvegicus) (UniProt Q63470). Briefly: inhibition of Dyrk1A kinase activity – biochemical, single point, plate reader, primary screen (AID 504441).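 Also: plate controls were vehicle with enzyme for no effect and no enzyme for full effect.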 Conditions: ADP-Glo luminescence, NFATc1 peptide, at 12.5 µM, hits give high values. (ADP-Glo turns the ADP formed in a reaction into a luminescent signal.)
Take `O=C(O)c1ccc(NN=CC2=C(N3CCOCC3)/C(=C/c3ccccc3)CC2)cc1`: the inhibition is 17.6% (inactive). With `Cc1ccnc(NS(=O)(=O)c2ccc(NC(=O)c3oc4ccc(F)cc4c3C)cc2)n1`, the inhibition was 1.02% (inactive).

As for `O=C(OCC1OC(Oc2ccc(O)cc2)C(O)C(O)C1O)c1ccccc1` (stereo not drawn), the inhibition is 13.6% (inactive). Under `O=C1/C(=C/c2ccc3c(c2)OCO3)Oc2cc(OCC(=O)N3CC(O)C[C@H]3C(=O)O)ccc21` (stereo partly drawn) stands 70.2% (active). Take `CC1CN(c2nc(Nc3ccccc3)nc(N)c2[N+](=O)[O-])CC(C)O1` (stereo not drawn): the inhibition is 42% (inactive). `CN(CCc1ccccc1)C(=O)c1cccc(NC(=O)Cc2cccc(NC(=O)C3CCCN(C(=O)C4CCC4)C3)c2)c1` (stereo not drawn): the inhibition is -0.693% (inactive). Under `CC(=O)OCC1(O)CC23CCC4c5ccoc5CCC4(C)C2CCC1C3` (stereo not drawn) stands 7.82% (inactive); under `NC(=O)C1(Nc2ccccc2Cl)CCCC1`, -0.756% (inactive); under `COc1cc(O)c2c(=O)c3c(O)c(O)ccc3oc2c1OC`, 50.1% (active). In the case of `COCCN(C(=O)C(C)N1C(=O)c2ccccc2C1=O)c1c(N)n(CC(C)C)c(=O)[nH]c1=O` (stereo not drawn), the inhibition is -2.22% (inactive). For the compound `O=C1NCC(Nc2ccccc2)C(=O)N1` (stereo not drawn), the inhibition was -0.332% (inactive).

On to `COC(=O)C1=C(C)N(Cc2ccccc2)C(=NCCCOC(C)C)N[C@H]1c1ccccc1`, for which the inhibition is -6.8% (inactive). To `Oc1ccccc1/C=N/n1c(-c2cccs2)n[nH]c1=S` belongs -4.73% (inactive); to `C=C(C)Cn1c(N2CCN(CC)CC2)nc2c1c(=O)[nH]c(=O)n2C`, 55.9% (active). Under `CCc1cc2c(NC(Cc3ccccc3)C(=O)O)ncnc2s1` (stereo not drawn) stands 2.6% (inactive); under `COC1=CC(=O)OC(C)(c2ccccc2)C1` (stereo not drawn), 1.06% (inactive).

Consider `O=C1CSC(=S)N1/N=C/c1ccc(O)c([N+](=O)[O-])c1`, for which the inhibition was 90.8% (active). For `CC(=O)Oc1ccc2c(C)c(CC(C)O)c(=O)oc2c1` (stereo not drawn), the inhibition is 2.53% (inactive). Under `CN1CCN(/N=C/c2ccc(-c3ccc([N+](=O)[O-])cc3)o2)CC1` stands 4.45% (inactive). As for `NC(=S)c1ccc(C(N)=S)o1`, the inhibition was 61.8% (active).

For the compound `COC[C@@H]1NS(=O)(=O)c2ccc(Br)cc2O[C@H]1c1ccccc1`, the inhibition was 7.26% (inactive).

In the case of `CCn1c(-c2cccnc2Cl)nc2cc(C)c(C)cc21`, the inhibition is 2.9% (inactive). Regarding `Oc1ccc(-c2csc(Nc3cccnc3)n2)cc1`, the inhibition was 53.9% (active).

For the compound `O=C(NCCc1ccccc1)C1CCN(S(=O)(=O)c2ccc(Br)s2)CC1`, the inhibition is 60.5% (active). Under `O=S1(=O)CSCS(=O)(=O)C1` stands -4.37% (inactive); under `N=C1C(c2nc3ccccc3s2)=C(O)CN1NC(=O)c1ccc([N+](=O)[O-])cc1`, 46.9% (inactive); under `O=C(NNC(=O)c1ccccc1O)c1ccccc1O`, -1.63% (inactive).

For the compound `COc1ccc2nc(N3C(=O)C(O)=C(C(=O)c4ccco4)C3c3ccco3)sc2c1` (stereo not drawn), the inhibition was 7.88% (inactive). Turning to `COc1ccc(Nc2nc(-c3cccnc3)nc3ccccc23)cn1`, the inhibition is 24.1% (inactive). In the case of `O=C(Nc1cccc(-c2nc3ccccc3[nH]2)c1)c1ccc(C(=O)Nc2cccc(-c3nc4ccccc4[nH]3)c2)cc1`, the inhibition is 4.53% (inactive). In the case of `O=C1N=C(N2CCCC2)S/C1=C\c1cccc(Br)c1`, the inhibition was -2.99% (inactive).

As for `CCc1ccc(/C=C2\SC(N3CCOCC3)=NC2=O)cc1`, the inhibition is 2.74% (inactive). Turning to `CSc1ccc(S(=O)(=O)N2CCC(C(=O)NCCc3ccccc3)CC2)cc1`, the inhibition was -0.684% (inactive). For the compound `C[n+]1cccc(C(=O)O)c1`, the inhibition was 0.48% (inactive).

On to `Cn1c(=O)[nH]c(=O)c2c1nc(N1CCN(C(c3ccccc3)c3ccccc3)CC1)n2CCO`, for which the inhibition is 1.27% (inactive).

On to `O=C(Cc1ccc([N+](=O)[O-])cc1)NCCc1ccc2c(c1)OCO2`, for which the inhibition is 3.06% (inactive). To `O=C1/C(=C\c2ccc([N+](=O)[O-])cc2)CS(=O)(=O)C/C1=C/c1ccc([N+](=O)[O-])cc1` belongs 2.21% (inactive); to `CCOC(=O)c1ccccc1OC(=O)Oc1ccccc1C(=O)OCC`, 4.02% (inactive).

The values above are taken from PubChem BioAssay AID504441 (Broad Institute, 2011).
